In PubChem BioAssay:
Inconclusive results are not listed. Calls of active or inactive are those of the source. Unless noted, no cut-off is given here; in the data, nearly all actives have AC50 up to about 26 µM.

What was measured:
[1] = growth inhibition of DIPG glioma cells, dose response, cell-based, SU-DIPG-XVII, MIPE5.0, CellTiter-Glo, qHTS (AID 1347060); conditions: SU-DIPG-XVII viability, CellTiter-Glo ATP luminescence;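 for AC50: cells exposed to compound for 48 hours before viability readout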
[2] = viability loss in pontine glioma line – cell-based, SU-DIPG-XXV, MIPE5.0, CellTiter-Glo, qHTS, dose response (AID 1347065); conditions: CellTiter-Glo ATP luminescence;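 note: cells exposed to compound for 48 hours before ATP readout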
[3] = JHH-DIPG-1 glioma cell viability, MIPE5.0 library, CellTiter-Glo luminescence, qHTS (AID 1347067); conditions: JHH-DIPG-1 glioma viability, CellTiter-Glo ATP luminescence;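 note: cells exposed to compound for 48 hours before readout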
[4] = SU-DIPG-XXV glioma cell viability, MIPE5.0 library, qHTS (AID 1347068; cut-off not given, nearly all actives have IC50 up to about 30 µM;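 for IC50: cells exposed to compound for 48 hours before viability readout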)

CCC[C@H](N[C@H]1CCc2cc(F)cc(F)c2C1)C(=O)Nc1cn(C(C)(C)CNCC(C)(C)C)cn1
active: AC50 [1] 33.2 µM | AC50 [2] 18.6 µM | AC50 [3] 23.5 µM

Fc1ccc2[nH]ccc2c1-c1nc(N2CCOCC2)c2sc(CN3CCN(CC4CC4)CC3)cc2n1
active: AC50 [1] 20.9 µM | AC50 [2] 23.5 µM | AC50 [3] 23.5 µM

NC(=O)[C@H]1CCS[C@@H]2C[C@]3(CCCN3C(=O)Cc3ccc(NC(=O)COc4ccc(Cl)cc4Cl)cc3)C(=O)N12
active: AC50 [1] 4.17 µM | AC50 [2] 10.5 µM | AC50 [3] 16.6 µM

CCN(C)S(=O)(=O)Nc1ccc(F)c(C(=O)c2c[nH]c3ncc(-c4cnc(C5CC5)nc4)cc23)c1F
active: AC50 [1] 14.8 µM | AC50 [2] 7.42 µM | AC50 [3] 16.6 µM | IC50 [4] 16.6 µM

COc1ccc2[nH]c3c(c2c1)CCN[C@]31CS[C@@H]2c3c(OC(C)=O)c(C)c4c(c3[C@H](COC1=O)N1[C@@H]2[C@H]2c3c(cc(C)c(OC)c3O)C[C@@H]([C@@H]1O)N2C)OCO4
active: AC50 [1] 0.000959 µM | AC50 [2] 0.0034 µM | AC50 [3] 0.00135 µM

O=c1c(-c2ccc(O)cc2)coc2c([C@@H]3O[C@H](CO)[C@@H](O)[C@H](O)[C@H]3O)c(O)ccc12
inactive: outcome [1] | outcome [2] | outcome [3] | outcome [4]

Cn1cc(-c2c[nH]c3ncnc(N4CCOCC4)c23)cn1
inactive: outcome [1] | outcome [2] | outcome [3] | outcome [4]
